Experimental data published in PubChem BioAssay (NCATS).
Inconclusive results are not listed. Where a call stands in place of a potency, no number is given. Activity calls are given as the source filed them. Unless noted, the call rests on the fitted dose curve; in most records, active means well fitted curve in the direction sought with a large enough effect; inconclusive means small, poorly fitted or top-dose-only effect, or another doubt; inactive means no such curve, though single readings can be large; an effect the other way counts as inactive or inconclusive.

Experiments:
[1] = target: Cytochrome P450 3A4 (Homo sapiens) (UniProt P08684); assay: qHTS Assay for Inhibitors and Substrates of Cytochrome P450 3A4 (AID 884); further: nearly all actives have a fitted effect of over 50% in size; further: potency means the concentration at half of the fitted maximal effect
Outline: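 Luminescent readout of luciferin produced by CYP3A4 (20 nM) dealkylation of Luciferin-PPXE, 25 uM (its KM). NADPH-driven reaction ran 60 min at RT after 10 min compound preincubation; data scaled to 57 uM ketoconazole as 100% inhibition.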

[2] = Confirmation and Secondary Assay for Modulators of Hemoglobin Beta Chain Splicing at IVS2 654 locus (AID 910);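 further: HeLa cells stably carrying EGFP split by mutant beta-globin IVS2-654 intron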
Outline: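 HeLa cells stably expressing EGFP interrupted by β-globin IVS2-654 intron, seeded overnight in Opti-MEM/2% FCS, then treated 2 days at 37 °C. Restored splicing read as total peak GFP intensity per well by laser scanning cytometry (488 nm excitation, 500–520 nm emission); 500 nM antisense PNA as control.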

[3] = Confirmation and Secondary Assay for Modulators of Hemoglobin Beta Chain Splicing at IVS2 705 locus (AID 930);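 further: HeLa cells stably expressing the EGFP-705 splicing reporter; GFP fluorescence per well restored by corrected splicing of the IVS2-705 intron in EGFP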
Outline: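 Per-well GFP, captured at 1 x 8 µm resolution with 488 nm excitation, served as the read-out for HeLa EGFP-705 cells incubated 2 days with test compound versus DMSO.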

[4] = qHTS Assay for Lipid Storage Modulators (AID 1519; calls by dose curve); conditions: Drosophila S3 cells, BODIPY lipid droplet/cell ratio, laser cytometry, cells loaded with oleic acid; for activity change, negative = inhibition: at 57.5 µM (top of the series)
Outline: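 Cells seeded at 5,000 per well were treated with compounds over a concentration series and loaded with oleic acid (400 uM, as added). Lipid droplet fluorescence (488 nm excitation, 500-530 nm channel) was read by laser-scanning cytometry and normalized to 20 uM Triacsin C.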

[5] = target: Ubiquitin carboxyl-terminal hydrolase 1 (Homo sapiens) (UniProt O94782); assay: Inhibitors of USP1/UAF1: Pilot qHTS (AID 504865);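 further: rhodamine fluorescence freed from ubiquitin-rhodamine substrate followed over time; top concentration of the series differs between compounds; nearly all actives have a fitted effect of over 35% in size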
Outline: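 USP1/UAF1 complex (1nM) preincubated with compound 15 min at room temperature, then Ub-Rho substrate (150nM final) added. Fluorescence read kinetically at 480/540 nm, 6 reads every 60 seconds. Buffer: 50mM HEPES pH 7.8, 0.5mM EDTA, 0.1 mg/ml BSA, 1mM TCEP, 0.01% Tween-20.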

[6] = measured here: cell count channel max response
[7] = measured here: lipid channel max response

Cytochrome P450 3A4 (Homo sapiens), sequence (P08684 whole entry, looked up): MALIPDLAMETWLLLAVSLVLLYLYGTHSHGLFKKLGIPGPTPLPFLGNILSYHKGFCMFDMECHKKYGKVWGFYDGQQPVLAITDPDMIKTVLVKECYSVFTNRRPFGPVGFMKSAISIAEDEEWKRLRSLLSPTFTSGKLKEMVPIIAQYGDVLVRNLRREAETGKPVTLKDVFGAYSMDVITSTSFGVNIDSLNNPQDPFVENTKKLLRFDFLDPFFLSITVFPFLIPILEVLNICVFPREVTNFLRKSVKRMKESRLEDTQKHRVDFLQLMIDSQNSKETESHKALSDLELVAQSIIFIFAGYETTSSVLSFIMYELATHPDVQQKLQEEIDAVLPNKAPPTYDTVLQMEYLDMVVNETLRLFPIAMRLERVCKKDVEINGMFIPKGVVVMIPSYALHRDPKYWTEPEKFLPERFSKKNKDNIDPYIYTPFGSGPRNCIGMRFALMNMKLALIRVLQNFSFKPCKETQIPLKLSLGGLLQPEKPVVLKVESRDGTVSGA
Ubiquitin carboxyl-terminal hydrolase 1 (Homo sapiens), sequence (O94782 whole entry, looked up): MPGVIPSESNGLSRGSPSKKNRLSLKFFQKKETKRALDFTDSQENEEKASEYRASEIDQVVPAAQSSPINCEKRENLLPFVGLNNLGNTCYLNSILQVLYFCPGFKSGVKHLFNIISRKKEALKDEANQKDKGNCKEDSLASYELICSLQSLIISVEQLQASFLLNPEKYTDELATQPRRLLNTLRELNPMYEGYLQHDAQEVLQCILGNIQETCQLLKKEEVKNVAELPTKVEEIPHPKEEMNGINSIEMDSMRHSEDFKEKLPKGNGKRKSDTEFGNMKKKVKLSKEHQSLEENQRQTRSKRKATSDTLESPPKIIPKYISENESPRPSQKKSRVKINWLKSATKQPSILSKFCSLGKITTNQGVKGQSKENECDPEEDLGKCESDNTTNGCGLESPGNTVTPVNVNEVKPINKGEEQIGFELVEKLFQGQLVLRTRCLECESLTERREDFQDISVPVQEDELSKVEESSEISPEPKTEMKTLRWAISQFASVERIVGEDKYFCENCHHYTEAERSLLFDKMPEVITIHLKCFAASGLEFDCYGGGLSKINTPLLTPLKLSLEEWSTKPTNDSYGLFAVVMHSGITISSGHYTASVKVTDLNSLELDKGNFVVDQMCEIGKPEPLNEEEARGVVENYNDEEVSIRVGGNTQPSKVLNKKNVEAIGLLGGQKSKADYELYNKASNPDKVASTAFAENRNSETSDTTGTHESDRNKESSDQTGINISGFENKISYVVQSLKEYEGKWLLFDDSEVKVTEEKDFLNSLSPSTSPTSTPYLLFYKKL

Compound	Potency [1]	Potency [2]	Potency [3]	activity change, negative = inhibition [4]	max response [4, 6]	max response [4, 7]	Potency [5]
CC1(C)CC[C@]2(C)CC[C@@]3(C)C(=CCC4[C@@]5(C)CCC(O)C(C)(C)C5CC[C@@]43C)C2C1 (stereo partly specified)	inactive	inactive	inactive	3.54% (inactive)	18%	24.3%	inactive
CC(C)C1COc2cc3oc(=O)ccc3cc2O1 (stereo unspecified)	inactive	inactive	inactive	9.84% (inactive)	6%	13.7%	inactive
CC(=O)OC1CC[C@]2(C)C(=CCC3C4CCC(C(C)CCCC(C)C)[C@]4(C)CCC32)C1 (stereo partly specified)	inactive	inactive	inactive	5.26% (inactive)	9.32%	13.2%	inactive
NC(CSCSCC(N)C(=O)O)C(=O)O (stereo unspecified)	inactive	inactive	inactive	1.54% (inactive)	7.28%	12.4%	inactive
O=C/C=C/c1ccc(O)cc1	inactive	inactive	inactive	4.82% (inactive)	10.7%	16.6%	inactive
Nc1nc2nc(Cl)[nH]c2c(=O)[nH]1	inactive	inactive	inactive	6.34% (inactive)	6.47%	14.5%	inactive
COc1cc(OC)c2c(=O)c(O)c(-c3ccc(OC)c(OC)c3)oc2c1	2.51 µM (active)	inactive	inactive	4.09% (inactive)	5.03%	9.16%	inactive
COc1ccc(-c2c(O)c3c(OC)c4c(cc3oc2=O)OC(C)(C)C=C4)cc1	6.31 µM (active)	inactive	inactive	-13.4% (inactive)	-5.03%	-5.79%	inactive
CC(C)(O)CCC(O)[C@@](C)(O)C1CC[C@]2(O)C3=CC(=O)C4CC(O)C(O)C[C@]4(C)C3CC[C@]12C (stereo partly specified)	inactive	inactive	inactive	2.72% (inactive)	-2.83%	0.37%	inactive
CCC1OC(=O)C(C)[C@@H](O[C@H]2C[C@@](C)(OC)C(O)C(C)O2)C(C)[C@@H](O[C@@H]2OC(C)CC(N(C)C)C2O)[C@](C)(O)CC(C)/C(=N\OCOCCOC)[C@H](C)C(O)[C@]1(C)O (stereo partly specified)	inactive	inactive	inactive	7.24% (inactive)	27.8%	41%	inactive
CC1CCC2(OC1)OC1CC3C4CC[C@@H]5CC(O)CC[C@@]5(C)C4CC(=O)[C@]3(C)C1C2C (stereo partly specified)	inactive	inactive	inactive	9.56% (inactive)	0.354%	13.1%	inactive
C#CCCCCCCCCCCCC(=O)CC(O)COC(C)=O (stereo unspecified)	inactive	inactive	inactive	3.5% (inactive)	13.4%	17.1%	inactive
Nc1nc2c(nc(Br)n2C2OC(CO)C(O)C2O)c(=O)[nH]1 (stereo unspecified)	inactive	inactive	inactive	2.67% (inactive)	15.6%	18.1%	inactive
O=C(O)C1CC(C2CCCCN2)CN2CCCCC12 (stereo unspecified)	inactive	inactive	inactive	2.57% (inactive)	-1.28%	1.78%	inactive
OC1C2COC(O2)[C@H](O)C1O (stereo partly specified)	inactive	inactive	inactive	7.67% (inactive)	12.6%	22.2%	inactive
CCNC(=O)CCC(N)C(=O)O (stereo unspecified)	inactive	inactive	inactive	2.77% (inactive)	9.46%	16.9%	inactive
Cc1cn(C2CCC(CO)O2)c(=O)[nH]c1=O (stereo unspecified)	inactive	inactive	inactive	4.05% (inactive)	13.1%	17.4%	inactive
O=c1oc2ccccc2cc1O	inactive	inactive	inactive	6.16% (inactive)	4.09%	13.1%	inactive
OCC1OC(n2cnc3c(Cl)nc(Cl)nc32)C(O)C1O (stereo unspecified)	inactive	inactive	inactive	6.74% (inactive)	16.5%	22.9%	inactive
CCC(CCC(C)C1CCC2C3CC=C4CC(OC(C)=O)CC[C@@]4(C)C3CC[C@@]12C)C(C)C (stereo partly specified)	inactive	inactive	inactive	5.75% (inactive)	28.8%	28.4%	inactive
NCCC(=O)N[C@H](Cc1cnc[nH]1)C(=O)O	inactive	inactive	inactive	4.17% (inactive)	11.4%	10.9%	inactive
CC1=C(/C=C/C(C)=C/C=C/C(C)=C/C=C/C=C(C)/C=C/C=C(C)/C=C/C2=C(C)C(=O)C(O)CC2(C)C)C(C)(C)CC(O)C1=O (stereo unspecified)	inactive	inactive	inactive	2.55% (inactive)	25.7%	27.4%	inactive
COC1C(O)C(CO)OC1n1cnc2c(=O)[nH]c(N)nc21 (stereo unspecified)	inactive	inactive	inactive	5.46% (inactive)	13.5%	20.7%	inactive
Nc1nc2c(nc(Br)n2C2CC(O)C(CO)O2)c(=O)[nH]1 (stereo unspecified)	inactive	inactive	inactive	3.88% (inactive)	4.93%	9.77%	inactive

Compound	Potency [1]	Potency [2]	Potency [3]	activity change, negative = inhibition [4]	max response [4, 6]	max response [4, 7]	Potency [5]
CC1CC[C@@]2(OC1)OC1CC3C4CC[C@H]5CC(O)CC[C@@]5(C)C4CC[C@]3(C)C1C2C (stereo partly specified)	inactive	inactive	inactive	2.03% (inactive)	27.2%	29.7%	inactive
CC(=O)C1CCC2C3CC=C4CC(O)CC[C@@]4(C)C3CC[C@]12C (stereo partly specified)	inactive	inactive	inactive	2.94% (inactive)	11.3%	18.4%	inactive
COc1cc(-c2coc3cc(OC)c(OC)c(OC)c3c2=O)cc(OC)c1OC	inactive	inactive	inactive	2.36% (inactive)	17.7%	21.5%	inactive
CC(=O)OCC1OC(n2cnc3c(=O)[nH]cnc32)C(OC(C)=O)C1OC(C)=O (stereo unspecified)	inactive	inactive	inactive	3.9% (inactive)	9.07%	13.2%	inactive
C=C(C)C1Cc2c(ccc(C(=O)O)c2O)O1 (stereo unspecified)	inactive	inactive	inactive	5.26% (inactive)	17%	23.8%	inactive
CCCCCC(CC(=O)O)C(=O)O (stereo unspecified)	inactive	inactive	inactive	12.5% (inactive)	21.4%	35.2%	inactive
CC(=O)OCC(OC(C)=O)C(OC(C)=O)C(OC(C)=O)C(OC(C)=O)C(COC(C)=O)OC(C)=O (stereo unspecified)	inactive	inactive	inactive	10.5% (inactive)	5.07%	17.8%	inactive
Nc1nc(O)c2ncn([C@H]3CC[C@@H](CO)O3)c2n1	inactive	inactive	inactive	7.72% (inactive)	-2.43%	2.95%	inactive
O=c1ccn(C2OC(COP(=O)(O)OP(=O)(O)OP(=O)(O)O)C(O)C2O)c(=O)[nH]1 (stereo unspecified)	inactive	inactive	inactive	6.49% (inactive)	21.5%	29.6%	inactive
COc1ccc(-c2coc3c(OC)c(OC)cc(OC)c3c2=O)cc1	inactive	inactive	inactive	12.7% (inactive)	16.4%	29.7%	inactive
COc1c2ccccc2nc2occc12	inactive	inactive	inactive	9.64% (inactive)	24.3%	38.1%	inactive
COc1cccc(/C=C/C(=O)O)c1C(C)C	inactive	inactive	inactive	9.75% (inactive)	13%	26.7%	inactive
COC1=CC(C)C2CC3OC(=O)CC4C(C)=C(OC)C(=O)C([C@]2(C)C1=O)[C@]34C (stereo partly specified)	inactive	inactive	inactive	1.13% (inactive)	5.55%	6.48%	inactive
C[C@@H]1OC(OC2CC[C@@]3(C)C(CC[C@@]4(C)C3CC=C3C5CC(C)(C)CC[C@]5(C(=O)OC5OCC(O)[C@@H](O)[C@@H]5OC5O[C@@H](C)[C@H](O[C@H]6OC(CO)C(O)C(O)C6O)C(O)C5O)C(O)C[C@@]34C)C2(C)C)C(O)C(O)[C@H]1OC1OCC(O)C(O)[C@H]1O (stereo partly specified)	inactive	inactive	inactive	1.15% (inactive)	-28.2%	-26.8%	inactive
COc1cc(/C=C/C(=O)O)cc(OC)c1OC	inactive	inactive	inactive	3.87% (inactive)	9.64%	14.9%	inactive
CC(=O)OC1CC(OC(C)=O)[C@]2(C)C(CC(OC(C)=O)[C@]3(C)C2CC[C@@]2(C)C(c4ccoc4)OC(=O)C4O[C@]432)C1(C)C (stereo partly specified)	1.26 µM (active)	inactive	inactive	0.867% (inactive)	-4.64%	-0.493%	inactive
NCCC(O)C(=O)NC1C[C@@H](N)[C@H](O[C@@H]2OC(CN)C(O)C(O)C2O)C(O)[C@H]1O[C@H]1OC(CO)C(O)C(N)C1O (stereo partly specified)	inactive	inactive	inactive	7.58% (inactive)	23.7%	35.1%	inactive
O=C(O)c1cc2cc(Cl)ccc2[nH]1	inactive	inactive	inactive	4.59% (inactive)	19.5%	25.3%	inactive
Nc1nc2c(nc(Sc3ccc(Cl)cc3)n2C2OC(CO)C(O)C2O)c(=O)[nH]1 (stereo unspecified)	15.8 µM (active)	inactive	inactive	5.03% (inactive)	14.6%	19.6%	inactive
COc1c(O)cccc1O	inactive	inactive	inactive	5.35% (inactive)	-1.6%	5.81%	inactive
CC(=O)OCC(=O)[C@@]1(O)CCC2C3CCC4=CC(=O)CC[C@@]4(C)[C@]3(F)C(O)C[C@]21C (stereo partly specified)	inactive	inactive	inactive	4.35% (inactive)	21.1%	29.1%	inactive
O=c1[nH]c(Cl)nc2c1ncn2C1OC(CO)C(O)C1O (stereo unspecified)	inactive	inactive	inactive	5.69% (inactive)	2.53%	10.3%	inactive
CNC1C(O)[C@@H]2OC(O[C@@H]3C(O)C(O)C(N)C[C@H]3N)C(N)C[C@H]2O[C@H]1O[C@@H]1OC(CO)C(N)C(O)C1O (stereo partly specified)	inactive	inactive	inactive	6.47% (inactive)	16.9%	24.6%	inactive
O=C(O)C(O)[C@@](O)(Cc1ccc(O)cc1)C(=O)O (stereo partly specified)	inactive	inactive	inactive	5.41% (inactive)	10.8%	18.1%	inactive
